# Source: PubChem
# A selection: hits, their analogues and other compounds. The true share with any hit is near 4.6%.
# TRb SRC2 PPI: inhibitors of human thyroid hormone receptor beta-SRC2 interaction. TRbeta-SRC2 peptide binding, fluorescence polarization; receptor liganded with 1 µM T3. AID 1469. 0.065% of 280,000 active. P10828. Potency, µM (doses to about 106 µM), for the others: top-dose activity change, negative = inhibition, most hits filed as inhibitors;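 note: potency is the fitted concentration of half-maximal effect; plate controls were bound peptide for no effect and peptide without receptor for full effect; nearly all actives have a fitted effect of over 50% in size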
# Target sequence (P10828 whole entry, looked up): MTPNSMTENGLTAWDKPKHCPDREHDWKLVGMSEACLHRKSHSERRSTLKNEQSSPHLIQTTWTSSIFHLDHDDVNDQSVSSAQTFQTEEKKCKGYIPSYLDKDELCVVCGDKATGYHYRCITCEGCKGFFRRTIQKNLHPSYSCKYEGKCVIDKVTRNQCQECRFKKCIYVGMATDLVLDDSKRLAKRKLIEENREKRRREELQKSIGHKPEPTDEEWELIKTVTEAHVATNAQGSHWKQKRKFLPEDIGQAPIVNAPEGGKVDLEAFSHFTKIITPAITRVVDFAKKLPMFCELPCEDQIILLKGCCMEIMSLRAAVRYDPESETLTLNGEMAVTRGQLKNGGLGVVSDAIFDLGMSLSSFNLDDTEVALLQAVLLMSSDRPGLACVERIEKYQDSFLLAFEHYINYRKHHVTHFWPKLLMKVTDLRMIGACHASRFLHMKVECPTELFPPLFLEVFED
#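 Fluorescence polarization of 20 nM Texas Red SRC2 peptide with 0.6 uM human TRb ligand-binding domain, in Tris buffer with 1uM T3 and 5% DMSO. Incubated 5 hr ambient; normalized to unbound and bound controls.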
# Tau FP inhib: blocks human tau fibril formation measured by polarization; P10636; K18 P301L tau heparin fibrillization, Alexa594 FP, 6 h; Potency, µM (top dose mostly 57.7 µM), for inactives: top-dose activity, negative = inhibition, actives largely listed as inhibitors; 0.39% of 280,000 active; AID 1468; note: potency is the fitted concentration of half-maximal effect; nearly all actives have a fitted effect of over 55% in size
# Target sequence (P10636 561-689 P618L limits assumed): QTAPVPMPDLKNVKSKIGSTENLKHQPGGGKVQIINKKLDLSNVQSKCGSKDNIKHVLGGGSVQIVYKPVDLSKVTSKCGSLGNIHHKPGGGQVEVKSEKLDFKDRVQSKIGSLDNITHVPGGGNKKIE
#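 FP of Alexa 594-tau after heparin (20 uM) induction. Substrate: human K18 P301L, 15 uM unlabeled, 0.24 uM labeled. Buffer 100 mM sodium acetate pH 7. 6 hr, 37 C.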
# TR SRC2 fluor cs: counter-screen for TRb-SRC2 inhibitors: fluorescence interference | 0.29% of 280,000 active | Potency, µM (series often up to 106 µM), for inactives: top-dose fluorescence change, negative = quenching | TRb/SRC2 Texas Red total fluorescence interference; active = well fitted curve in either direction with a large enough effect; inconclusive = small, poorly fitted or top-dose-only effect; note: potency is the fitted concentration of half-maximal effect
#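 Flags fluorescent or light-absorbing compounds by total fluorescence, S + 2P, at 555 nm excitation and 632 nm emission. Mixture: 20 nM Texas Red SRC2 peptide, 0.6 uM human TRb LBD, 1 uM T3, 5% DMSO; compound exposure 5 h at ambient temperature.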
# PNC assembly inh: perinucleolar compartment assembly inhibition | PC3M PTB-GFP, PNC prevalence imaging, 16 h; active compounds read low | activity change (PNC), negative = inhibition, % at 10 µM | 3.1% of 140,000 active;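 active = readout at or below -70, meaning at least 70% loss of cells showing the perinucleolar compartment, a nuclear body marking cancer cells; inconclusive = readout between -30 and a set limit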;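 note: plate controls were DMSO wells for no effect and camptothecin positive control wells for full effect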
#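 PC3M cells stably expressing PTB-GFP, 750–1000 cells/well, treated 16 h at 37 °C with compound (23 nl of library stock), in duplicate. After paraformaldehyde fixation and Hoechst stain, imaged at 20x; PNC prevalence scored by image analysis.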
# Tau ThT inhib: inhibitors of human tau fibril formation, thioflavin T binding. P10636. recombinant tau K18 P301L, heparin-induced fibrillization, ThT fluorescence. Potency, µM (titrated, usually from 57.4 µM), without a hit: top-dose activity, negative = inhibition, most hits filed as inhibitors. 2.1% of 270,000 active; note: potency is the fitted concentration of half-maximal effect; nearly all actives have a fitted effect of over 55% in size
#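 In this qHTS, human K18 P301L tau is incubated with compound and heparin for 6 hr at 37 C, and Thioflavin T fluorescence then reports fibril load.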
# Tau fluor counter: counter-screen for tau fibril formation inhibitors | tau K18 P301L (four-repeat tau fragment) Alexa594 fluorescence, heparin fibrillization | Potency, µM (doses to about 57.7 µM), inactives show top-dose activity change, negative = decrease | 0.93% of 280,000 active; note: potency is the fitted concentration of half-maximal effect; nearly all actives have a fitted effect of over 55% in size
#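 Human K18 P301L tau (15 uM unlabeled plus 0.24 uM Alexa 594-labeled, final) in 100 mM sodium acetate pH 7 was mixed with compound and 20 uM heparin and incubated 6 hr at 37 C.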
# * = called active by the depositor; ? = inconclusive; · = not tested or not shown; [ ] = another dose, or the depositor's remark. Unless noted, calls come from the whole dose curve; as a rule, active = well fitted curve in the direction sought with a large enough effect; inconclusive = small, poorly fitted or top-dose-only effect, or another doubt; inactive = no such curve, though single readings can be large; an effect the other way counts as inactive or inconclusive. Unless noted, % is set by controls: 0 for no effect and ±100 for the full control effect.
SMILES,TRb SRC2 PPI,Tau FP inhib,TR SRC2 fluor cs,PNC assembly inh,Tau ThT inhib,Tau fluor counter
Cc1ccc(Cc2cnc(NC(=O)CN3CCOCC3)s2)cc1Cl,-5.2%,0.2%,-1.1%,28.8,-9.7%,-13.9%
Cc1cc(/C=C2\SC(=S)N(C)C2=O)c(C)n1-c1cccc(O)c1,-1.9%,-11.4%,-2.2%,·,7.94µM*,10µM*[quencher]
O=C(CCCc1c[nH]c2ccccc12)Nc1ccc2ccccc2c1,0.0%,?,-3.3%,?,?,8.91µM*[quencher]
Cc1ccc(NC(=O)N2CCC(C(=O)NCCC3=CCCCC3)CC2)cc1,2.4%,-0.9%,1.3%,47.1,-12.2%,-5.7%
COc1ccc(-c2cn3c(C)c(C(=O)Nc4cc(NC(C)=O)ccc4OC)sc3n2)cc1,3.6%,-2.0%,-0.9%,-23.9,?,-4.9%
O=C1CCCC(=O)N1c1ccc(N2CCN(c3ccc([N+](=O)[O-])cc3)CC2)c([N+](=O)[O-])c1,8.5%,-0.2%,-8.2%,18.3,3.98µM*,-20.2%
Cc1ccc(S(=O)(=O)/N=C2/C=C(Sc3ncn[nH]3)C(=O)c3ccccc32)cc1,28.2µM*,14.1µM*,-15.7%,-22.1,3.55µM*,?
Cc1ccc(-c2[nH]c3ccccc3c2SCCNC(=O)c2ccc(S(=O)(=O)N(C)C)cc2)cc1,3.9%,7.5%,-3.8%,·,-2.4%,?
O=C(NCc1cccnc1)c1ccc(-c2ccc(Cl)cc2)o1,9.2%[53 µM],-4.2%,1.3%[53 µM],·,-0.5%,-11.4%
C=C(C(=O)O)[C@@H]1CC[C@@]2(C)CCC[C@](C)(O)[C@@H]2C1,-2.7%,-6.6%,-0.5%,·,-2.1%,-2.8%
CCOC(=O)c1c(C)[nH]c(C2=NNC(=Nc3cccc(Cl)c3)SC2)c1C,-9.2%,?,-6.5%,-8.9,12.6µM*,?
O=[N+]([O-])c1ccc(Oc2cccc3cccnc23)c([N+](=O)[O-])c1,-5.7%,-6.9%,-4.4%,?,8.91µM*,15.8µM*[quencher]
COCCn1c(SCC(=O)Nc2ccc(Cl)c(S(=O)(=O)N(C)C)c2)nc2ccccc21,-19.2%,-3.4%,0.1%,?,-3.7%,?
COc1ccc2c(=O)cc(-c3ccccc3F)oc2c1,1.7%,0.4%,-6.5%,·,?,-16.7%
CCOC(=O)CSc1nnc(-c2ccoc2C)n1-c1ccc(C)cc1,-0.9%,6.4%,0.2%,-100.0*,-6.3%,1.3%
CCN(CC)S(=O)(=O)c1cc(NC(=O)CSc2nc3c(cc2C#N)C(=O)CC(C)(C)C3)ccc1C,-6.0%[53 µM],-1.3%,4.0%[53 µM],-96.0*,2.1%,-14.4%
CC(C)C(c1nnnn1Cc1ccc2c(c1)OCO2)N1CCN(C)CC1 (stereo not given),-5.8%,-3.9%,-3.8%,-100.0*,-2.7%,1.7%
CCOc1ccc(NS(=O)(=O)c2ccc3[nH]cc(C(=O)NCc4ccccc4)c(=O)c3c2)cc1,7.7%,3.55µM*,-1.7%,·,-2.8%,?
Oc1ccccc1-c1nc(NCC2CCCO2)c2ccccc2n1 (stereo not given),-1.7%,?,-2.3%,16.4,?,?
COc1ccc(NC(=O)C(=O)NCC(c2cccnc2)N2CCc3ccccc3C2)cc1 (stereo not given),-6.6%,?,-39.4%,·,14.1µM*,?
O=c1[nH]c2cc3c(cc2cc1C(c1nnnn1Cc1ccccc1)N1CCCCCC1)OCCO3 (stereo not given),-3.0%,-11.1%,-6.5%,1.6,?,-19.5%
O=C(Nc1ccccc1)NC1(C(=O)NCc2cccs2)CCCCC1,-2.7%,-9.8%,-1.2%,-95.7*,-17.6%,-10.0%
CCC(C)NC(=O)C1CCN(S(=O)(=O)c2ccc3c(c2)CCCN3C(C)=O)CC1 (stereo not given),3.1%,-0.7%,2.0%,·,-2.0%,-8.8%
O=C1/C(=C\c2ccc([N+](=O)[O-])cc2)CCc2ccccc21,-10.5%,-13.7%,-3.7%,77.5,?,-14.1%
Cc1ccc2c(c1)/C(=C/c1ccco1)C(=O)N2,-0.6%,2.6%,-1.4%,·,11.2µM*,-21.4%
SMILES,TRb SRC2 PPI,Tau FP inhib,TR SRC2 fluor cs,PNC assembly inh,Tau ThT inhib,Tau fluor counter
C#CC1(O)CC(C)N(C)C(C)C1 (stereo not given),-3.0%,2.3%,-0.7%,-90.8*,9.0%,10.7%
COCCNC(=O)CSc1nnc(-c2ccc(C)cc2)c(-c2ccc(C)cc2)n1,1.7%,1.3%,-0.5%,·,-10.2%,-2.9%
Fc1ccc(Nc2nc(Oc3ccc4c(c3)OCO4)nc(N3CCOCC3)n2)c(F)c1,-2.8%,-5.2%,0.2%,-95.2*,-8.2%,-1.3%
COc1ccc(S(=O)(=O)N2CCOCC2)cc1NC(=O)COC(=O)C1COc2ccccc2O1 (stereo not given),-5.5%,3.2%,0.1%,-92.3*,1.7%,0.2%
Fc1cccc2sc(Nc3nc4cc5c(cc4s3)OCCO5)nc12,-2.8%,-4.9%,-1.8%,40.2,?,14.1µM*[quencher]
C/C(=N\NC(=O)c1c(Cl)c(C)nn1C)c1cccc(NC(=O)COc2ccccc2)c1,0.1%,-5.3%,-4.1%,?,-14.1%,-11.8%
COc1cc(C(=O)N2c3ccccc3CC2C)cc(OC)c1OC (stereo not given),-23.2%,0.6%,1.2%,-82.0*,3.4%,6.6%
N#Cc1c(N)sc(=S)c2c1CCN(Cc1ccccc1)C2,?,?,?,?,1.26µM*,?
COc1ccc(CC(=O)Nc2cccc(C)n2)cc1OC,2.4%,13.7%,-5.6%,-80.9*,4.6%,9.7%
Cc1ccc(CNC(=O)COC(=O)c2ccc(Br)cc2)cc1,-4.5%,-8.2%,-3.0%,52.5,-1.1%,1.8%
NNC(=S)Nc1ccc(S(=O)(=O)N2CCOCC2)cc1,-3.0%,16.3%,-1.1%,·,?,?
O=C(N/N=C/c1cccc(Oc2ccc([N+](=O)[O-])cc2[N+](=O)[O-])c1)c1cncc(Br)c1,-0.4%,4.4%,3.5%,?,?,8.91µM*[quencher]
Cc1ccc(-c2nnc(Nc3cccc(O)c3)c3ccccc23)cc1S(=O)(=O)N1CCN(C)CC1,5.1%,6.1%,-2.8%,·,-9.6%,?
CC(C)c1ccccc1NC(=O)COC(=O)CNC(=O)c1ccc(Br)cc1,-10.2%,-5.1%,2.6%,?,2.6%,-16.3%
CCn1cc2nc(SCc3cccc(OC)c3)n(Cc3ccc(Cl)cc3)c(=O)c2n1,-18.6%[53 µM],-0.1%,0.0316µM*[quencher],·,-12.5%,-18.9%
Cc1ccc(NC(=O)Cn2c(=O)n(Cc3ccccc3)c(=O)c3c(C)c(C)sc32)c(C)c1,2.6%,?,-2.8%,·,11.6%,-5.9%
CC1=NN(C(=O)c2ccc(Cn3nc(C)cc3C)o2)C(O)(C(F)(F)F)C1 (stereo not given),-25.4%,2.0%,0.2%,13.2,-7.1%,-1.9%
CC(C)(C)c1cc(=O)n(-c2ccccc2)[nH]1,-4.1%,?,-3.3%,12.5,39.8µM*,-21.4%
CCOc1ccc(NC(=O)CSc2nccn2C)cc1,2.7%,0.7%,0.4%,-100.0*,-5.8%,-0.3%
O=C1CSc2ccc(C(=O)Nc3cccc(S(=O)(=O)Nc4ccc(Br)cc4)c3)cc2N1,7.7%,17.8µM*,1.7%,·,6.2%,10µM*[quencher]
